We go through 4 molecules from PubChem BioAssay (EPA / NIEHS).

Test [1] can be described thus: ATG_PBREM_CIS: Attagene CIS-FACTORIAL HepG2 Assay for human Phenobarbital-responsive Enhancer Module (PBREM) (AID 2282955). The settings on record: HepG2 PBREM cis-reporter, Attagene multiplexed transcription; actives raise or lower the signal. The gist of the method:
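Readout: reporter mRNA, fluorescent RT-PCR fragments separated by capillary electrophoresis. System: HepG2 transiently transfected with cis-regulated reporter units. Exposure: 24 h. Analysis: bidirectional, DMSO baseline.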

In test [2] the target is Paired box protein Pax-6 (Homo sapiens) (UniProt P26367). In words: ATG_Pax6_CIS: Attagene CIS-FACTORIAL HepG2 Assay for human Paired Box 6 (PAX6) (AID 2282956). The settings on record: HepG2 CIS-FACTORIAL PAX6 reporter transcription, RNA readout; actives raise or lower the signal. The gist of the method:
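Multiplexed cis-reporter HepG2 system; 24 h treatment; reporter mRNA read by RT-PCR/CE fluorescence; bidirectional fit vs DMSO.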

Test [3] can be described thus: ATG_PXRE_CIS: Attagene CIS-FACTORIAL HepG2 Assay for human Pregnane X Receptor Element (PXRE) (AID 2282957). The settings on record: HepG2 Attagene CIS-FACTORIAL PXRE reporter, mRNA; actives raise or lower the signal. The gist of the method:
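Transfect HepG2 with MRTUs (cis promoter elements); dose chemical, incubate 24 h; isolate RNA, RT with oligo(dT), PCR, 6-FAM label, HpaI cut, CE. Gain/loss fit vs DMSO.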

Test [4] can be described thus: ATG_PPRE_CIS: Attagene CIS-FACTORIAL HepG2 Assay for human Peroxisome Proliferator-activated Response Element (PPRE) (AID 2282958). The settings on record: HepG2 PPRE cis-element reporter, Attagene transcription factor profiling; actives raise or lower the signal. The gist of the method: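 After human HepG2 hepatoma cells were transiently transfected with cis-promoter reporter constructs, they were exposed to test chemicals for 24 hours. Reporter RNA was then reverse-transcribed, PCR-amplified, FAM-labeled, HpaI-digested and quantified by capillary electrophoresis.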

Test [5] can be described thus: ATG_RORE_CIS: Attagene CIS-FACTORIAL HepG2 Assay for human RAR-related Orphan Receptor Element (RORE) (AID 2282959). The settings on record: HepG2 Attagene cis-factorial RORE reporter, mRNA; actives raise or lower the signal. The gist of the method:
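Measured here: transcript induction of a cis-regulated reporter in HepG2 cells transiently transfected via FuGene 6. After 24 h, RNA was processed by RT-PCR and fluorescent capillary electrophoresis; DMSO defined baseline activity.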

Test [6] in a line: ATG_Sox_CIS: Attagene CIS-FACTORIAL HepG2 Assay for human SRY-box transcription factor (SOX) (AID 2282960). The settings on record: HepG2 Attagene cis-factorial SOX reporter, mRNA; actives raise or lower the signal. The method, boiled down:
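Using transiently transfected HepG2 cells, reporter transcription driven by cis elements was assessed 24 h after dosing. Signal was fluorescence of capillary-separated RT-PCR products, with DMSO defining baseline activity.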

Test [7] addresses Transcription factor Sp1 (Homo sapiens) (UniProt P08047). In words: ATG_Sp1_CIS: Attagene CIS-FACTORIAL HepG2 Assay for human Specificity Protein 1 (Sp1) (AID 2282961). The settings on record: HepG2 Sp1 cis-reporter transcription, actives raise or lower the signal. The gist of the method: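 After transient transfection of HepG2 cells with cis-promoter reporter units and 24 h chemical treatment, reporter transcripts were quantified by RT-PCR and capillary electrophoresis fluorescence. Gain- and loss-of-signal fitted against DMSO.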

A short description of test [8]: ATG_SREBP_CIS: Attagene CIS-FACTORIAL HepG2 Assay for human Sterol Regulatory Element Binding (SREBP) (AID 2282962). The settings on record: HepG2 Attagene cis-factorial SREBP reporter, mRNA; actives raise or lower the signal. The gist of the method:
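mRNA induction of transfected cis-promoter reporters in HepG2 cells, 24 h post-dose. Detection: RT-PCR with 6-FAM-labelled products, HpaI digest, capillary electrophoresis. DMSO served as negative control and baseline.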

In test [9] the target is Signal transducer and activator of transcription 3 (Homo sapiens) (UniProt P40763). Put plainly: ATG_STAT3_CIS: Attagene CIS-FACTORIAL HepG2 Assay for human Signal Transducer and Activator of Transcription 3 (STAT3) (AID 2282963). The settings on record: HepG2, Attagene cis-factorial STAT3 reporter transcription; actives raise or lower the signal. The gist of the method: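 Endogenous STAT3-responsive cis-element activity was read in transiently transfected HepG2 cells after 24 h treatment. Reporter transcripts were quantified via RT-PCR and capillary electrophoresis, with DMSO as negative control and bidirectional curve fitting.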
Chain of Signal transducer and activator of transcription 3 (Homo sapiens) (P40763 whole entry, looked up): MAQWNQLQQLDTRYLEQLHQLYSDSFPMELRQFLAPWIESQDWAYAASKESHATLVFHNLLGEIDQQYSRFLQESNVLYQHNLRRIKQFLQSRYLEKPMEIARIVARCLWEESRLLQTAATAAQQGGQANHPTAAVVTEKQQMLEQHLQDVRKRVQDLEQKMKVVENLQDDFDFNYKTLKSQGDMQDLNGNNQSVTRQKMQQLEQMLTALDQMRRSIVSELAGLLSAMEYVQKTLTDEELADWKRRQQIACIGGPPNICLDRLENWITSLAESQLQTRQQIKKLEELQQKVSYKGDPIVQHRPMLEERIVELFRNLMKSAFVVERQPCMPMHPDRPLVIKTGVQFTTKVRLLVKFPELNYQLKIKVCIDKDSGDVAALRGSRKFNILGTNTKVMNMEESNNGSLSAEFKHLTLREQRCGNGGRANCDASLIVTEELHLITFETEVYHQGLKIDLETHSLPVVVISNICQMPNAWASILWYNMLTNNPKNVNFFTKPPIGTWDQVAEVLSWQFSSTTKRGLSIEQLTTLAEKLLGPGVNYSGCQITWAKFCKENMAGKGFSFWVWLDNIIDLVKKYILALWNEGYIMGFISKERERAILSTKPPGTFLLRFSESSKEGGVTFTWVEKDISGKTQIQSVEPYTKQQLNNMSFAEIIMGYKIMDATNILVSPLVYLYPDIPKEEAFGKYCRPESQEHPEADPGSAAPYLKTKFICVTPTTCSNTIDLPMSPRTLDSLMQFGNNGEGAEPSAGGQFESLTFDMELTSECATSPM

A short description of test [10]: ATG_TCF_b_cat_CIS: Attagene CIS-FACTORIAL HepG2 Assay for human T-Cell-Factor with beta-catenin (TCF/b-cat) (AID 2282965). The settings on record: HepG2 TCF/beta-catenin cis-reporter transcription, actives raise or lower the signal. The method, boiled down:
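Endogenous TCF/LEF activity read as reporter transcript level via RT-PCR and capillary electrophoresis fluorescence in transfected HepG2, 24 h exposure; gain or loss of signal fitted against DMSO controls.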

The nature of test [11]: ATG_TAL_CIS: Attagene CIS-FACTORIAL HepG2 Assay for human TAL Basal Promoter (AID 2282966).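 Note: background control endpoint measuring basal TAL promoter reporter mRNA not a specific factor.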 The settings on record: HepG2 Attagene cis-factorial TAL promoter reporter; actives raise or lower the signal. The gist of the method:
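Fluorescence of labelled reporter cDNA fragments, resolved by capillary electrophoresis, gave the readout. Human HepG2 liver cells carried transiently transfected cis-element reporter units and were treated for 24 hours; activity was fitted bidirectionally against DMSO.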

Test [12] in a line: ATG_TGFb_CIS: Attagene CIS-FACTORIAL HepG2 Assay for human Transforming Growth Factor (TGF) (AID 2282967). The settings on record: HepG2 Attagene CIS TGFb reporter, mRNA transcription; actives raise or lower the signal. The method, boiled down:
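Cells were dosed for 24 hours, after which total RNA was reverse-transcribed and reporter sequences amplified, labeled and sized by capillary electrophoresis. Activity was fitted in both directions against DMSO.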

Test [13] is described as follows: ATG_VDRE_CIS: Attagene CIS-FACTORIAL HepG2 Assay for human Vitamin D Receptor Element (VDRE) (AID 2282968). The settings on record: HepG2 VDRE cis-reporter transcription, actives raise or lower the signal. The gist of the method: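 Reporter mRNA induction, quantified by capillary electrophoresis of fluorescently labelled RT-PCR products, was read 24 h after dosing HepG2 cells carrying transiently transfected cis-regulated reporter units; gain or loss relative to DMSO.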

The target of test [14] is X-box-binding protein 1 (Homo sapiens) (UniProt P17861). Put plainly: ATG_Xbp1_CIS: Attagene CIS-FACTORIAL HepG2 Assay for human X-box Binding Protein 1 (XBP1) (AID 2282972). The settings on record: HepG2 XBP1 cis-element reporter, Attagene multiplex; actives raise or lower the signal. The gist of the method: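 Fluorescence-labelled cDNA fragments from reporter transcripts, separated by capillary electrophoresis, give the signal. Source: HepG2 cells transfected with promoter-driven reporter units, harvested 24 h post-dose. DMSO served as reference for bidirectional curve fitting.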
Chain of X-box-binding protein 1 (Homo sapiens) (P17861 whole entry, looked up, the tested form may be a part): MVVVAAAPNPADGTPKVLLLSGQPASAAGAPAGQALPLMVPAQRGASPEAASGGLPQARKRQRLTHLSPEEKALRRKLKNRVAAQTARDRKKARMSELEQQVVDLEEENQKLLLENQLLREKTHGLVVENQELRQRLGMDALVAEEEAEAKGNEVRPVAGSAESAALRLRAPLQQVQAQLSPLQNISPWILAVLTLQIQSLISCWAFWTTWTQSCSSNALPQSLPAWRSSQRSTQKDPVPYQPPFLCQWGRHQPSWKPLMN

The nature of test [15]: ATG_M_19_TRANS: Attagene TRANS-FACTORIAL HepG2 Assay for M19 Transcription Factor (Internal Marker) (AID 2282974; active = hit-call score of the fitted dose curve at least 0.9, where 1 is the maximum). The settings on record: HepG2 Attagene TRANS-FACTORIAL M19 internal marker reporter. The gist of the method:
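Gain-of-signal in reporter mRNA, relative to DMSO, was scored from capillary electrophoresis fluorescence. HepG2 cells carried transiently transfected multiple reporter transcription units and were incubated with test chemicals for 24 h.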

A short description of test [16]: ATG_GAL4_TRANS: Attagene TRANS-FACTORIAL HepG2 Assay for GAL4 (Internal Marker) (AID 2282976; active = hit-call score of the fitted dose curve at least 0.9, where 1 is the maximum). The settings on record: HepG2 Attagene TRANS GAL4 internal marker reporter. The gist of the method: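 First, HepG2 cells were transfected with reporter units under GAL4-UAS control. Next, they were treated with chemical for 24 h. Finally, RNA was reverse-transcribed, PCR-amplified, FAM-labelled and resolved by capillary electrophoresis, with induction scored against DMSO.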

For test [17], the target named is Nuclear receptor subfamily 1 group I member 3 (Homo sapiens) (UniProt Q14994). In words: ATG_CAR_TRANS: Attagene TRANS-FACTORIAL HepG2 Assay for human Constitutive Androstane Receptor (CAR) (AID 2282969; active = hit-call score of the fitted dose curve at least 0.9, where 1 is the maximum;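 note: activators raise reporter mRNA above DMSO so AC50 marks induction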). The settings on record: HepG2 Attagene TRANS-FACTORIAL CAR reporter. The gist of the method: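 Readout is reporter mRNA induction, quantified by fluorescent primer extension and capillary electrophoresis after RT-PCR. Cells were HepG2 transiently carrying chimeric NR-Gal4 constructs with GAL4-UAS reporters, treated for 24 h; activity scored upward from DMSO.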
Chain of Nuclear receptor subfamily 1 group I member 3 (Homo sapiens) (Q14994 whole entry, looked up, the tested form may be a part): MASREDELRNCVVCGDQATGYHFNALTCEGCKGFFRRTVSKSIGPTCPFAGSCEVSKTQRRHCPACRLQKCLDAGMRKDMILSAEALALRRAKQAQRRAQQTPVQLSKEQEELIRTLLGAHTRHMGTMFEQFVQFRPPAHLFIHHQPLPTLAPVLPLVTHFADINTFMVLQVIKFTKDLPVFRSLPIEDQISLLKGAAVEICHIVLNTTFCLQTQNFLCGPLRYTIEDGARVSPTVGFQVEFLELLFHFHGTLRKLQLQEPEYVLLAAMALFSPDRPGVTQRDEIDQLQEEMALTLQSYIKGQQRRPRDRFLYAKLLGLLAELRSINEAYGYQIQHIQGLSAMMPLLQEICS

Test [18] has as its target Estrogen receptor (Homo sapiens) (UniProt P03372). Put plainly: ATG_ERa_TRANS: Attagene TRANS-FACTORIAL HepG2 Assay for human Estrogen Receptor alpha (ERa) (AID 2282970; active = hit-call score of the fitted dose curve at least 0.9, where 1 is the maximum). The settings on record: HepG2 Attagene TRANS ERa GAL4 reporter, mRNA. The method, boiled down:
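Human liver HepG2, transient transfection of multiple GAL4-UAS reporter units; TRANS format (exogenous NR-Gal4 chimera). 24 h dosing. Readout: reporter mRNA, RT-PCR, 6-FAM primer extension, HpaI digest, capillary electrophoresis. Positive direction vs DMSO.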

For test [19], the target named is Steroid hormone receptor ERR1 (Homo sapiens) (UniProt P11474). Put plainly: ATG_ERRa_TRANS: Attagene TRANS-FACTORIAL HepG2 Assay for human Estrogen-Related Receptor alpha (ERRa) (AID 2282971; active = hit-call score of the fitted dose curve at least 0.9, where 1 is the maximum). The settings on record: HepG2 Attagene TRANS reporter, ERRa transactivation. The method, boiled down:
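Reporter transcript induction was quantified by RT-PCR and capillary electrophoresis of FAM-labelled, HpaI-cut products after 24 h treatment of HepG2 cells carrying transiently transfected GAL4-UAS reporter units and an exogenous ERRa-Gal4 fusion; activity scored as increase over DMSO.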

Test [20] in a line: ATG_TA_CIS: Attagene CIS-FACTORIAL HepG2 Assay for human TA Basal Promoter (AID 2282964). The settings on record: HepG2 Attagene CIS-factorial TA basal promoter reporter; actives raise or lower the signal. The method, boiled down: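 Steps: transfect HepG2 with MRTUs; dose 24 h; isolate RNA, DNase-treat, reverse-transcribe; PCR and FAM-label reporter cDNA; digest with HpaI 2h at 37 C; run capillary electrophoresis. Activity fitted both directions against DMSO.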

Structures are written as SMILES. Results filed as inconclusive are left out. The source made the active and inactive calls. Rule for the calls, unless noted: active = hit-call score of the fitted dose curve at least 0.9, where 1 is the maximum; inactive = score below 0.9.

Chain of Paired box protein Pax-6 (Homo sapiens) (P26367 whole entry, looked up): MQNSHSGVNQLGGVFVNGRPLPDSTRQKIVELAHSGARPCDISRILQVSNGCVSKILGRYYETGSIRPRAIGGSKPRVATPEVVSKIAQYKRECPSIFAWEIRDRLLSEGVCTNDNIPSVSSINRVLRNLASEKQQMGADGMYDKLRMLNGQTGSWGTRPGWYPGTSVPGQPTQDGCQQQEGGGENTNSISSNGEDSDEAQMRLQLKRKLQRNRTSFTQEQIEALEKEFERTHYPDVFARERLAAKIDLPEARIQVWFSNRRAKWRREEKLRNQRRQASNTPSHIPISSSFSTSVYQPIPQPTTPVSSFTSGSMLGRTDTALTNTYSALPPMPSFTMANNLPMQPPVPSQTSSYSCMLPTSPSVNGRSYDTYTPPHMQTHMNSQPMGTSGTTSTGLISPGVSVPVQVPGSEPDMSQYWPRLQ
Chain of Transcription factor Sp1 (Homo sapiens) (P08047 whole entry, looked up): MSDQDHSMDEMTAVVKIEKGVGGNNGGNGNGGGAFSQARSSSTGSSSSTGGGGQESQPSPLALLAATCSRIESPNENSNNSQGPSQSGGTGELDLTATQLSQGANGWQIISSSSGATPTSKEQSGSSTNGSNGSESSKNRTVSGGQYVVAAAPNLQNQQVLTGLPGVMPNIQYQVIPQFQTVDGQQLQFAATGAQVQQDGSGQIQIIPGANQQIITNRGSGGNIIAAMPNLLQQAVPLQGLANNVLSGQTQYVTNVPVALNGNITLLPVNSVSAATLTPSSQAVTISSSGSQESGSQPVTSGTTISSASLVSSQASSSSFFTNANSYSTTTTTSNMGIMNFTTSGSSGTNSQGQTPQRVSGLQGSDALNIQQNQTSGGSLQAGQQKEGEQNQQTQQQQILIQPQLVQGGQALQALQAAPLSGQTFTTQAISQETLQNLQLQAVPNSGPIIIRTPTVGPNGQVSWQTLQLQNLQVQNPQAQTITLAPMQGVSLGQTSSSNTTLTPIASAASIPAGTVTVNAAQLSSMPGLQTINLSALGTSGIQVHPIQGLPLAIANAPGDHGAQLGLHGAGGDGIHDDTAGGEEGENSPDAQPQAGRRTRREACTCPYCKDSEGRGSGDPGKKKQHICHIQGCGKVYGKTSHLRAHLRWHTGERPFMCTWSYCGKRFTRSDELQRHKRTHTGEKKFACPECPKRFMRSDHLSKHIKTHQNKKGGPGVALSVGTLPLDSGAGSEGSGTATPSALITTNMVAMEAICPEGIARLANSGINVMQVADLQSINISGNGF
Chain of Estrogen receptor (Homo sapiens) (P03372 whole entry, looked up, the tested form may be a part): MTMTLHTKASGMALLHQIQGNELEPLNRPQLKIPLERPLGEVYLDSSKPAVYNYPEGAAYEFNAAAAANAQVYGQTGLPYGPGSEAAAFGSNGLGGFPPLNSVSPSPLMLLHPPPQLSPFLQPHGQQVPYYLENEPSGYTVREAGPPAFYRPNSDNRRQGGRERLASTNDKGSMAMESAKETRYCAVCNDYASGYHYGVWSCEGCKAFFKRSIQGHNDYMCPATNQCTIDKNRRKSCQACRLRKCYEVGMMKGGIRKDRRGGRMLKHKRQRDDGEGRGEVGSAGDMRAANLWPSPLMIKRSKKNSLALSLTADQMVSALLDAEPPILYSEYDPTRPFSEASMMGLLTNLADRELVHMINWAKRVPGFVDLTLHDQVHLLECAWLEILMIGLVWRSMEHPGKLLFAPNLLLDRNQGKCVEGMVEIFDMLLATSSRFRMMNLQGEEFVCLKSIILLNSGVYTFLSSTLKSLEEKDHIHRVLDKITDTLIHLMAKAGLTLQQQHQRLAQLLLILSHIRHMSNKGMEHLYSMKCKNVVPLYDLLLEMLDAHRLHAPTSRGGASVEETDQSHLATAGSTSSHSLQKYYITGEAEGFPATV
Chain of Steroid hormone receptor ERR1 (Homo sapiens) (P11474 whole entry, looked up, the tested form may be a part): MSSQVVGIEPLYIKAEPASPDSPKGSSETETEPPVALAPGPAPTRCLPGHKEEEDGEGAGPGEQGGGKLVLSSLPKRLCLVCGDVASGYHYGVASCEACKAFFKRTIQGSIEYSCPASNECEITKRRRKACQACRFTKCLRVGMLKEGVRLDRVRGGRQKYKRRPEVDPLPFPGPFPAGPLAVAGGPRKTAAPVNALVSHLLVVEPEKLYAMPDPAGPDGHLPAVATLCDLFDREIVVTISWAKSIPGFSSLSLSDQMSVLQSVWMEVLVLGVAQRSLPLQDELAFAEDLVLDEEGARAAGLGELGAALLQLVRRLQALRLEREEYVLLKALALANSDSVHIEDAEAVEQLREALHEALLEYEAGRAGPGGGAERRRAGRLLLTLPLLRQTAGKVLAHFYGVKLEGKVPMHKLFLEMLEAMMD

For `CC(C)C(=O)OCc1ccccc1`, the result in test [1], in test [2], in test [3], in [4], in test [5] and in [6] was inactive. Besides, the result in test [7], in test [8], in [9], in [10], in [11] and in test [12] was inactive. The molecule was called inactive in [13], in test [14], in test [15] and in [16].
One may read the AC50 as the midpoint of the concentration-response curve, whichever way the signal moves. As for `O=C(c1ccccc1)c1ccc(O)cc1O`, the result in test [1], in test [2], in test [4], in [5], in test [6] and in test [7] was inactive. Also, the molecule was called inactive in test [8], in test [9], in [10], in test [11], in test [12] and in test [17]. Moreover, the call in test [14], in [15] and in [16] was inactive. In addition, the AC50 in [3] was 48.6 µM (active); in [18], 1.33 µM (active).
Consider `CNS(=O)(=O)C(F)(F)C(F)(F)C(F)(F)C(F)(F)C(F)(F)C(F)(F)C(F)(F)C(F)(F)F`, for which the outcome in test [1], in test [2], in [4], in [5], in test [6] and in test [7] was inactive. Besides, the call in test [8], in test [9], in [10], in [11], in test [12] and in [13] was inactive. The result in test [19], in test [14] and in test [15] was inactive. Further, the AC50 is 10.4 µM (active) in test [3] and 9.26 µM (active) in test [18].
Consider `NC(=O)C(F)(F)C(F)(F)C(F)(F)F`, for which the result in [1], in test [2], in [3], in test [4], in test [6] and in test [7] was inactive. In addition, the molecule was called inactive in test [8], in test [9], in test [20], in [10], in test [11] and in test [12]. Moreover, the call in test [13] and in [14] was inactive.
